Activity calls are given as the source filed them.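 The calls were made as follows: active = fitted half-maximal concentration AC50 at or below ten times the highest valid tested dose, with signal falling as DNA is displaced (actives reach about 34 µM in these data); inconclusive = flat fit at moderate signal loss, or poor fit quality; inactive = the rest, including signal rising instead of falling.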
Assay: DNA intercalators displacing acridine orange, dose response, artefact control for KSHV LANA DNA-binding inhibitor project, biochemical, fluorescence polarization, cherry-picked samples, set 2 (AID 504727);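 as to activity change, negative = DNA displacement: 0% = median of neutral control wells and -100% = mitoxantrone positive control wells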
Settings: AC50: Acridine orange-DNA displacement; series mostly up to 35 µM; activity change, negative = DNA displacement: at the top concentration

| Compound | activity change, negative = DNA displacement | AC50 |
| --- | --- | --- |
| O=C(O)Cc1ccc(N=Nc2c(O)c(C(=O)O)cc3ccccc23)cc1 | 3.29% (inactive) |  |
| CCSc1nnc(Cc2cc(=O)[nH]c(=O)[nH]2)n1-c1ccc(F)cc1 | -3.18% (inactive) |  |
| CSc1ccc(/C=N/Nc2cccc(C(=O)O)c2)cc1 | 4.22% (inactive) |  |
| O=C(NCCCO)c1ccc2nc(-c3ccco3)c(-c3ccco3)nc2c1 | -3.41% (inactive) |  |
| C=CC[C@@H](CC(=O)N(CCO)Cc1ccccc1)C(=O)NC[C@H](OC(=O)[C@@H](CC=C)CC(=O)OC(C)(C)C)c1ccccc1 | -0.711% (inactive) |  |
| CCCc1cc(=O)oc2cc(C)cc(OCC(=O)O)c12 | -6.33% (inactive) |  |
| COc1ccc(NS(=O)(=O)c2ccc3c(c2)[C@H]2C=CC[C@H]2[C@@H](c2ccc(C(=O)O)cc2)N3)cc1 | 5.91% (inactive) |  |
| COc1cc(NC(=O)c2ccc(CNc3c(N4CCCC4)c(=O)c3=O)cc2)cc(OC)c1OC | 1.61% (inactive) |  |
| COC(=O)c1ccccc1OCC(=O)N1CCN(c2ccc(Cl)cc2)CC1 | 6.05% (inactive) |  |
| C=CCNC(=O)c1cn(CC)c2cc(N3CCN(C(=O)c4ccco4)CC3)c(F)cc2c1=O | -5.64% (inactive) |  |
| O=C(NCCN1CCN(C(=O)c2cccs2)CC1)c1cccs1 | 2.49% (inactive) |  |
| CCOC(=O)C1=C(O)/C(=C/c2cc(C)n(-c3ccccc3)c2C)N=C1C | 4.12% (inactive) |  |
| CCNc1ccc2noc3c2c1C(=O)c1ccccc1-3 |  | 0.935 µM (active) |
| O=C1C(=Cc2ccco2)CCC1=Cc1ccco1 | 2.6% (inactive) |  |
| CC(/C=C1\SC(=S)N(CCCC(=O)Nc2ccc(C(=O)O)cc2)C1=O)=C\c1ccccc1 | 6.23% (inactive) |  |
| O=C(CN1C(=O)/C(=C/c2ccco2)SC1=S)Nc1ccc(O)c(C(=O)O)c1 | -5.04% (inactive) |  |
| COc1ccc(NC(=O)CN(C)CC(=O)Nc2ccc(N3CCOCC3)cc2)c([N+](=O)[O-])c1 | -1.51% (inactive) |  |
| CCc1noc(C)c1C(=O)NCCc1c[nH]c2ccccc12 | -5.51% (inactive) |  |
| O=C(N/N=C/c1ccc(N2CCOCC2)cc1)c1ccccn1 | 5.79% (inactive) |  |

| Compound | activity change, negative = DNA displacement | AC50 |
| --- | --- | --- |
| CCc1nnc(NC(=O)c2cccc(S(=O)(=O)N(C)c3ccccc3)c2)s1 | -0.138% (inactive) |  |
| CC1CC(C)(C)NC(=S)N1CC(=O)N(C)Cc1ccccc1 (stereo not drawn) | -1.12% (inactive) |  |
| Brc1ccc(-c2noc(COc3ccc4c(c3)CCC4)n2)o1 | 4.23% (inactive) |  |
| COc1cccc2[nH]c(C(=O)NC(C)c3ccccc3)cc12 (stereo not drawn) | 2.83% (inactive) |  |
| O=C(O)c1ccc2c(c1)[C@@H]1C=CC[C@@H]1[C@H](c1ccccn1)N2 | -0.65% (inactive) |  |
| Cc1ccccc1NC(=O)CN1C(=O)N/C(=C\c2cccn2-c2cccc(C(=O)O)c2)C1=O | 3.04% (inactive) |  |
| Nc1ccc2cc3[nH]c4cc(N)ccc4c3nc2c1 |  | 1.48 µM (active) |
| CC(C)[C@H](NC(=O)c1ccccc1F)C(=O)NC1CCCCCCC1 | 4.11% (inactive) |  |
| CCOC(=O)C1=C(COC(=O)c2ccc([N+](=O)[O-])s2)NC(=O)NC1C (stereo not drawn) | -1.59% (inactive) |  |
| CC(Sc1nc2ccccc2s1)C(=O)Nc1nnc(C(C)C)s1 (stereo not drawn) | -3.03% (inactive) |  |
| CCOC(=O)c1c(C)n(C)c2ccc(OCCN(C)C)cc12 | -7.91% (inactive) |  |
| Cc1ccc(NC(=S)N/C(=N/S(=O)(=O)c2ccccc2)c2ccccc2)cc1 | 0.102% (inactive) |  |
| O=C(CCNc1ccc(Cc2ccncc2)cc1)c1cccc([N+](=O)[O-])c1 | -1.92% (inactive) |  |
| O=C(O)C1Nc2c(O)cc(Cl)c([N+](=O)[O-])c2C2C=CCC12 (stereo not drawn) | -18% (inactive) |  |
| C=C(C)C(=O)Nc1cccc(C2=NOC3(C2)C[C@@H](C(N)=O)N(C(=O)C2(C)CC2)C3)c1 (stereo partly drawn) | 4.47% (inactive) |  |
| Cc1nn(CC(=O)c2ccc(Br)s2)c(C)c1[N+](=O)[O-] | 21.5% (inactive) |  |
| COC(=O)C[n+]1cccc2ccccc21 |  | 8.59 µM (active) |
| Cc1cc[n+](-c2[nH]c(=O)sc2/C=N/N=C(\[O-])c2ccccc2)cc1C |  | 12.9 µM (active) |
| Cc1ccc(NS(=O)(=O)c2ccc(C(=O)NCCCN3CCCC3=O)cc2)cc1 | 2.52% (inactive) |  |
